The campaign covered roughly 220,000 compounds. About 2,000 (0.91%) were called active. Not shown: some 2% with an inconclusive outcome. Rule as the data show it: inconclusive = inhibition above about 80% without an active follow-up result; inactive = below that; test concentration not stated here. Not all results are given here. Measured potencies and affinities stand elsewhere.

These results are taken from PubChem BioAssay AID1626 (SRMLSC, 2009).

A short description of the test: M. tuberculosis H37Rv growth inhibitors, H37Rv strain (AID 1626).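 Also: bacteria incubated seven days before Alamar blue readout; 0% = bacteria only wells and 100% = bacteria with antibiotic wells.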 The conditions noted are these: hits give high values, concentration not given here.
What is called inhibition is the relative decrease from the control value, in per cent. On to `OCC1(Cc2ccccc2)CCN(Cc2ccc(C(F)(F)F)cc2)CC1`, for which the inhibition was 10.2% (inactive).
`CC1(C)C(c2ccc(Cl)cc2)=[N+]([O-])C2(CCCC/C2=N\O)N1O` (stereo unspecified): the inhibition was 2.14% (inactive).
To `O=C(N/N=C/c1cc(Br)cs1)c1ccc2c(c1)OCCO2` belongs 6.73% (inactive); to `O=C(CSc1nnc(-c2ccco2)n1CC1CCCO1)c1ccc(F)cc1` (stereo unspecified), -15.7% (inactive); to `N#CCSc1nc2ccccc2c(=O)n1CC1CCCC1`, -2.18% (inactive).
For the compound `CC(Sc1ccc(Br)cc1)C(N)=O` (stereo unspecified), the inhibition is -7.76% (inactive).
The same measure for `Cc1nc(N(C)C)c2sc(=S)n(-c3ccccc3)c2n1`: 0.72% (inactive).
Regarding `C/C(=N\NS(=O)(=O)c1ccc([N+](=O)[O-])cc1)c1ccc(NC(=O)c2ccco2)cc1`, the inhibition is -1.1% (inactive).
The same measure for `C=CCNC(=O)CSc1nnc(-c2ccccc2Br)n1-c1cccc(C(F)(F)F)c1`: 5.16% (inactive).
With `Cc1cc(C)c(OCC(=O)Nc2nc3ccccc3[nH]2)c(C)c1`, the inhibition is 9.75% (inactive).
To `Cc1cc(NC(=O)/C=C/c2ccccc2Cl)n(-c2nc3ccccc3[nH]2)n1` belongs 66.7% (inactive).
To `O=C(Nc1nc2ccccc2[nH]1)c1ccc([N+](=O)[O-])cc1` belongs 75% (inactive); to `COc1cccc(C(=O)Nc2nc3ccccc3[nH]2)c1`, 46.1% (inactive).
`COc1cc(C(=O)Nc2nc3ccccc3[nH]2)cc(OC)c1OC`: the inhibition was 75.8% (inactive).
The same measure for `CCOc1ccccc1OCC(=O)Nc1nc2ccccc2[nH]1`: 9.65% (inactive).
To `O=C(NCCc1nc2ccccc2[nH]1)c1ccc(Cl)c([N+](=O)[O-])c1` belongs -1.68% (inactive); to `Cc1cc(NC(=O)c2ccc(F)cc2F)n(-c2nc3ccccc3[nH]2)n1`, 4.49% (inactive).
Turning to `COCCn1c(SCC(=O)Nc2sc(C)c(C)c2C#N)nnc1-c1ccc(OC)cc1`, the inhibition is -11.5% (inactive).
To `CC(C)(C)C1CCc2onc(C(=O)O)c2C1` (stereo unspecified) belongs -7.72% (inactive); to `C/C(=N\NC(=O)Cc1c(C)[nH][nH]c1=O)c1ccc2ccccc2c1`, -1.62% (inactive).
To `CC(C)C(=O)NNC(=O)c1cc2sccc2s1` belongs -9.47% (inactive); to `Cc1cc(Br)c(NC(=O)CCl)c(Br)c1`, 10% (inactive); to `CC(=O)Nc1sc(N/N=C\c2ccco2)nc1-c1cccs1`, 2.35% (inactive).
On to `Cc1ccc(CONC(=O)c2ccc(OC(F)F)cc2)cc1`, for which the inhibition was -0.18% (inactive).
As to `CC1(C)C(c2ccccc2)=[N+]([O-])CN1O`, the inhibition was -10.2% (inactive).
The same measure for `Cc1cc(C)n(-c2nc3ccccc3[nH]c2=O)n1`: -9.01% (inactive); for `O=S(=O)(N/N=C/c1cccc(OC2CSC2)c1)c1ccccc1`: 2.91% (inactive); for `O=C(NCCCN1CCCC1=O)Nc1ccc(Cl)cc1`: -8.24% (inactive).
Take `Cc1c(C(=O)Nc2ccc3c4c(cccc24)CC3)cccc1[N+](=O)[O-]`: the inhibition is 13.3% (inactive).
The same measure for `Cc1ccc(-c2cc(C(=O)Nc3ccc(S(=O)(=O)Nc4nccs4)cc3)c3ccccc3n2)c(C)c1`: 69.9% (inactive); for `O=C(Nc1nccs1)c1cc(-c2ccncc2)nc2ccccc12`: -1.16% (inactive); for `Cc1ccc(-c2cc(C(=O)Nc3nccs3)c3ccccc3n2)o1`: 12.8% (inactive).
`O=C(Nc1nc(-c2ccc(F)c(F)c2)cs1)c1cnccn1`: the inhibition was 10.2% (inactive).
The same measure for `O=C(Nc1nc2c(s1)CCCC2)c1cc(-c2ccncc2)nc2ccccc12`: 10.1% (inactive).
As for `Cc1csc(NC(=O)c2cnccn2)n1`, the inhibition is -4.5% (inactive).
`O=C(Nc1nc2c(s1)CCCC2)c1cc(-c2ccccc2)nc2ccccc12`: the inhibition was 14.1% (inactive).
The same measure for `O=C(Nc1nccs1)c1cc(-c2ccccc2)nc2ccccc12`: 19% (inactive); for `CC(C)C1(C)N=C(c2ncccc2C(=O)O)NC1=O` (stereo unspecified): -2.93% (inactive).
To `Cc1nn(CC(=O)N2c3ccccc3NC(=O)C2(C)C)c(C)c1[N+](=O)[O-]` belongs 0.71% (inactive); to `Cc1c(NC(=O)C(C)OC(=O)Cc2ccccc2)c(=O)n(-c2ccccc2)n1C` (stereo unspecified), -13.3% (inactive); to `O=C(O)Cn1nnc2ccccc21`, -9.61% (inactive).
Regarding `CC(=O)Nc1ccccc1NC(=O)c1ccc(C)c(C)c1`, the inhibition was -3.12% (inactive).
Turning to `Nc1c(C(=O)N/N=C/c2ccc([N+](=O)[O-])cc2)sc2nnc(-c3ccccc3)c(-c3ccccc3)c12`, the inhibition is -2.7% (inactive).
To `O=C(NCC(O)CO)c1ccc2[nH]c3ccccc3c2c1` (stereo unspecified) belongs 1.5% (inactive).
The same measure for `Cn1c(N2CCCC2)nc2c1c(=O)n(Cc1cccc(F)c1)c(=O)n2C`: 2.57% (inactive); for `O=c1cc(-c2ccccc2)nc(N2CCN(Cc3ccccc3)CC2)[nH]1`: 16.3% (inactive).
To `Cc1nc(N2CCN(C)CC2)c2cc(-c3ccccc3)sc2n1` belongs -3.54% (inactive).
For `Cc1ccc(SCc2cc(=O)[nH]c(N3CCN(Cc4ccc5c(c4)OCO5)CC3)n2)cc1`, the inhibition was 4.26% (inactive).
Regarding `Cc1nc(N2CCOCC2)c2cc(-c3ccccc3)sc2n1`, the inhibition was 5.12% (inactive).
`COC(=O)c1cccc(NCN2C(=O)c3ccccc3C2=O)c1`: the inhibition was 1.78% (inactive).
To `COc1ccc(CN2CCn3nc(C(=O)NC4CC4)cc3C2=O)cc1` belongs 0.45% (inactive); to `CCc1nn(CC(=O)NCCN2CCN(C)CC2)c(=O)c2cc3occc3n12`, 2.11% (inactive); to `O=C(Nc1ccccc1F)C1CCCN(S(=O)(=O)c2ccccc2)C1` (stereo unspecified), 1.63% (inactive).
The same measure for `CC(=Nc1ccc2c(c1)nc(CO)n2C)C1=C(O)CC(C)(C)CC1=O`: -0.93% (inactive).
The same measure for `CC(=O)Nc1cccc(Oc2ncnc3scc(-c4ccccc4)c23)c1`: 1.97% (inactive); for `Cc1cc(=O)oc2cc(Oc3ccc([N+](=O)[O-])cc3[N+](=O)[O-])ccc12`: 51% (inactive); for `CC(=O)Nc1cccc(Oc2ncnc3scc(-c4ccc(C)cc4)c23)c1`: 17.3% (inactive).
For the compound `CCc1cc2c(C)cc(=O)oc2cc1Oc1ncccc1[N+](=O)[O-]`, the inhibition is 1.8% (inactive).
With `Cc1cc(=O)oc2cc(Oc3ncccn3)ccc12`, the inhibition was -2.26% (inactive).
To `Cc1cc(=O)oc2cc(Oc3ccc(C(N)=O)cc3[N+](=O)[O-])ccc12` belongs -11.6% (inactive); to `O=C(COC(=O)CCSc1ccc(Cl)cc1)NCc1ccc(Cl)cc1`, 1.66% (inactive); to `COc1ccc(CCC(=O)N/N=C\c2cccs2)cc1`, 36.8% (inactive).
The same measure for `Cc1ccc(-c2csc3nc(C(C)C)oc(=O)c23)c(C)c1`: 14.9% (inactive); for `COc1cc(C2SC(C)C(=O)N2CCc2ccccc2)cc(OC)c1OC` (stereo unspecified): 6.28% (inactive).
The same measure for `O=C(N/C=C/c1ccccc1)Nc1ccc(Cl)cc1`: 7.4% (inactive); for `Cc1nc2ccc(NC(=O)COc3ccccc3C)cc2s1`: 52.7% (inactive); for `Cc1nc2ccc(NC(=O)Cc3cccc(F)c3)cc2s1`: 0.69% (inactive).
For the compound `Cc1nc2ccc(NC(=O)COc3ccccc3)cc2s1`, the inhibition is 83.5% (inactive).
To `COc1ccc(CC(=O)Nc2ccc3nc(C)sc3c2)cc1OC` belongs 2.65% (inactive).
The same measure for `COc1cc(CC(=O)Nc2ccc3nc(C)sc3c2)cc(OC)c1OC`: -7.08% (inactive); for `COc1ccc(OCC(=O)Nc2nc3ccc(NC(C)=O)cc3s2)cc1`: -3.22% (inactive).
The same measure for `Cc1cccc(OCC(=O)Nc2ccc3nc(C)sc3c2)c1`: 89.5% (inactive).
With `CC(=O)c1ccc(OCC(=O)Nc2ccc3nc(C)sc3c2)cc1`, the inhibition was 56.8% (inactive).
For the compound `CCC(C)(C)NC(=O)C(c1cccc(OC)c1)N(C(=O)c1ccn[nH]1)c1cccc(OC)c1` (stereo unspecified), the inhibition was -8.88% (inactive).
The same measure for `COCCNC(=O)c1cn(C)c2ccc(S(=O)(=O)N(C)C3CCCCC3)cc2c1=O`: -12% (inactive).
The same measure for `COc1ccc(S(=O)(=O)N(CC(=O)N2CCN(C)CC2)c2ccccc2)cc1OC`: -11.1% (inactive); for `CCC(CC)C1C(C#N)=C(N)Oc2cc(C)oc(=O)c21` (stereo unspecified): -11.1% (inactive); for `Cc1cc2nnc(SCC(=O)NCC3CCCO3)n2c2ccccc12` (stereo unspecified): -6.93% (inactive).
The same measure for `Cc1ccc(-c2csc(/C(C#N)=C/Nc3ccccc3SC(F)(F)F)n2)c(C)c1`: -7.14% (inactive).
As for `COc1cc(C2c3c(oc4ccccc4c3=O)C(=O)N2Cc2cccnc2)cc(OC)c1OC` (stereo unspecified), the inhibition is 1.59% (inactive).
As for `CCN(C(=O)CN1c2ccccc2CC1C)c1c(N)n(Cc2ccccc2)c(=O)[nH]c1=O` (stereo unspecified), the inhibition was 3.3% (inactive).
The same measure for `CSc1nc2ccc(NC(=O)C3CC(=O)N(Cc4ccco4)C3)cc2s1` (stereo unspecified): 7.1% (inactive).
The same measure for `CC(=O)c1cccc(NC(=O)C2CC(=O)N(Cc3ccccc3)C2)c1` (stereo unspecified): -1.4% (inactive).
The same measure for `O=C(NNS(=O)(=O)c1ccccc1C(F)(F)F)c1cccc(S(=O)(=O)Nc2ccccc2Cl)c1`: 5.57% (inactive); for `CC(C)CNS(=O)(=O)c1ccc(CCC(=O)N2CCN(c3ccccc3)CC2)cc1`: 0.62% (inactive); for `Nc1c(C(=O)NCC2CCCO2)sc2nc3c(c(-c4ccco4)c12)CC/C3=C\c1ccco1` (stereo unspecified): -3.62% (inactive).
Regarding `O=[N+]([O-])c1cc(S(=O)(=O)C(F)(F)F)ccc1N1CCN(c2ccccc2)CC1`, the inhibition was 26.1% (inactive).
As for `O=[N+]([O-])c1cc(S(=O)(=O)Nc2ccccc2)ccc1N1CCN(c2ccc(O)cc2)CC1`, the inhibition was 3.41% (inactive).
With `CC(C)c1nc2sc3c(NCc4ccccc4)ncnc3c2c2c1COC(C)(C)C2`, the inhibition is -2.03% (inactive).
With `Cc1ccc(N/C(N)=N/c2nc3c(c(=O)[nH]2)CCCC3)c(C)c1`, the inhibition is 6.84% (inactive).
To `COc1ccc(C)cc1N/C(N)=N/c1nc(C)cc(C)n1` belongs -4.57% (inactive); to `S=C1NC2(CCCCC2)Cc2ccccc21`, 4.66% (inactive); to `Cc1sc2nc(-c3cccnc3)[nH]c(=O)c2c1-c1ccccc1`, -0.42% (inactive).
To `COc1cccc(/C=c2\s/c(=C/C(=O)c3ccc(C)cc3)[nH]c2=O)c1OC` belongs 17.8% (inactive); to `COc1ccc(/C=C2\SC(c3ccc(C)cc3)=NC2=O)cc1OC`, -10.8% (inactive).
Consider `COc1ccc(C=C2C(=O)c3ccccc3C2=O)cc1O`, for which the inhibition was 1.77% (inactive).
To `CC(C)(C)C(=O)/C=c1\[nH]c(=O)/c(=C\c2ccc(C#N)cc2)s1` belongs 75.3% (inactive); to `CCc1ccc(/C=C(\C)C(=O)c2c(C)cc(C)[nH]c2=O)cc1`, 5.72% (inactive); to `CC(C)(C)C(=O)/C=c1\[nH]c(=O)/c(=C\c2ccccc2F)s1`, 79.9% (inactive).
To `COc1cc(/C=c2\s/c(=C\C(=O)C(C)(C)C)[nH]c2=O)cc(OC)c1OC` belongs 66.3% (inactive).
To `Cc1ccccc1/C=C1\CCCc2ccccc2C1=O` belongs 5.73% (inactive).
